Compound activity from PubChem BioAssay.
HT1080 IDH1KD tx = toxicity to HT-1080 IDH1 knockdown cells (counter line). HT-1080 IDH1 knockdown viability, ATP luminescence, 48 h. 2% of 360,000 active. Potency, µM (doses to about 46.1 µM), for inactives: top-dose activity, negative = toxicity, most hits filed as cytotoxic;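 further: potency means the concentration at half of the fitted maximal effect; 0% = DMSO wells and -100% = cell-free medium wells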
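% activity derives from luminescence (CellTiter-Glo), normalised to DMSO and no-cell wells. HT-1080-IDH1KD cells, 750/well, had 48 h compound exposure at 37 °C.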
TDP1 cell CPT = DT40-hTDP1 cell growth loss with CPT | chicken DT40 Tdp1-/-;hTDP1 cells + 20 nM CPT, ATP luminescence, 48 h | Potency, µM (top dose mostly 46.2 µM), without a hit: top-dose activity change, negative = growth inhibition, hits mostly inhibitors | 12% of 420,000 active | AID 686979; further: potency means the concentration at half of the fitted maximal effect; nearly all actives have a fitted effect of over 55% in size
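Cell growth measured by CellTiter-Glo luminescence after a minimum 48 h, 37 C compound exposure with 20 nM CPT in Tdp1-knockout DT40 cells stably expressing hTDP1, seeded 400/well; qHTS titration format.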
DT40 TDP1 no CPT = qHTS for Inhibitors of human tyrosyl-DNA phosphodiesterase 1 (TDP1): qHTS in cells in absence of CPT. 15% of 420,000 active. DT40 Tdp1-/- hTDP1 cells, no CPT, ATP luminescence, 48 h. Potency, µM (top dose mostly 46.2 µM), inactives show at the highest dose activity change, negative = growth inhibition, actives largely listed as inhibitors. AID 686978, 2013; further: potency means the concentration at half of the fitted maximal effect; nearly all actives have a fitted effect of over 55% in size
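Readout: luminescence from CellTiter-Glo after 30 min in the dark at RT. Cells: DT40 Tdp1-/- with stable hTDP1, 400/well. Exposure: compounds alone, ≥48 hr, 37 °C.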
uPA surface inh = cell surface uPA generation inhibition; cell surface uPA generation assay, qHTS; Potency, µM (highest dose often 38.3 µM), without a hit: at the highest dose activity change, negative = inhibition, actives largely listed as inhibitors; 0.31% of 330,000 active; AID 540303; active means well fitted inhibition curve with a large enough effect; inconclusive means small, poorly fitted or top-dose-only effect; inactive means no such curve, though single readings can be large or run the other way; tested in mouse RAW 264.7 cells; further: potency means the concentration at half of the fitted maximal effect; nearly all actives have a fitted effect of over 55% in size
IL-1B inflam inh = blocks inflammasome-driven IL-1 beta release; THP-1 LPS/ATP IL-1B secretion, AlphaLISA, 16 h; hits give low values; activity change, % at 57.5 µM; 4.7% of 360,000 active; AID 743279; in the data active means activity change below about -50%; inconclusive means mostly about -30% to -49%
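Secreted IL-1B measured by AlphaLISA bead assay after 16 h compound exposure of THP-1 cells; compounds (final up to 57.5 uM) added 1 h before LPS (250 ng/mL) and ATP (1.25 mM) stimulation; lower signal means less secretion.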
HT1080-NT tox = kills 2HG-producing HT-1080-NT fibrosarcoma cells; HT-1080-NT fibrosarcoma viability, CellTiter-Glo ATP luminescence, 48 h; Potency, µM (highest dose often 46.1 µM), for inactives: at the highest dose activity, negative = less viability, hits mostly cytotoxic; 1.6% of 360,000 active; AID 686970;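 further: NT is the 2HG producing partner of a matched IDH1 knockdown line; potency means the concentration at half of the fitted maximal effect; 0% = DMSO-treated cells and -100% = media-only wells without cells; nearly all actives have a fitted effect of over 55% in size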
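HT-1080-NT; 750 cells/well; 5% FBS RPMI; 48 h compound, 37 degrees C; CellTiter-Glo luminescence; curve fitting and curve-class assignment.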
Numbers without * were called inactive; i = inactive; u = inconclusive; x = no result given; ! = repeats disagree. In the library only some 19% were active in any assay of this set; here they are far more common. Unless noted, the call rests on the fitted dose curve; in most records, active means well fitted curve in the direction sought with a large enough effect; inconclusive means small, poorly fitted or top-dose-only effect, or another doubt; inactive means no such curve, though single readings can be large; an effect the other way counts as inactive or inconclusive. Unless noted, on the % scale 0 is the no-effect control and ±100 the full control effect.

SMILES | HT1080 IDH1KD tx | TDP1 cell CPT | DT40 TDP1 no CPT | uPA surface inh | IL-1B inflam inh | HT1080-NT tox
COc1ccc(CN2C[C@@H](CO)O[C@@H](n3cnc4c(N5CCOCC5)ncnc43)C2)cc1 | 19.7% | -28.2% | 10.3% | x | -2.1 | 7.7%
Clc1ccccc1-c1csc(Nc2cccnc2)n1 | u | 3.6% | -9.1% | 4.9% | -60.2* | 3.6%
O=C(CSc1nc2ccccc2o1)NC1CCS(=O)(=O)C1 (configuration not stated) | 19.6% | -10.3% | -9.4% | 6.4% | 1.0 | 17.2%
O=C(C1COc2ccccc2O1)N1CCN(c2ccc(C(F)(F)F)cn2)CC1 (configuration not stated) | -0.8% | -5.6% | -11.3% | -2.1% | 0.8 | 2.1%
CCOC(=O)C1CCN(C(=O)Cc2ccc(OC)c(OC)c2)CC1 | 0.8% | -2.3% | -20.0% | 0.1% | 11.5 | -4.1%
COc1ccc2nc3c(cc2c1)c(NC(=O)c1cccs1)nn3CC(C)C | 13µM* | u | u | 7.0% | -50.7* | u
CCC1CCCCN1CCCNC(=O)CN1C(=O)COc2ccccc21 (configuration not stated) | 16.4% | 4.6% | 22.0% | -0.5% | -16.8 | -1.1%
CCOc1ccc(-c2nnc(-c3cccnc3)o2)cc1OCC | 1.9% | u | 16.4µM* | -1.5% | -7.2 | -12.7%
Cc1ccc(CSCC(=O)Nc2ccc(N3CCOCC3)cc2N2CCOCC2)cc1 | 0.6% | u | u | 4.3% | -6.8 | 0.3%
O=C(c1ccccc1)C1CCN(C(=O)c2ccc(Cl)cc2)CC1 | -4.6% | u | -28.4% | -7.8% | -26.2 | 0.2%
CCC(c1nnnn1CCc1ccccc1)N(Cc1ccco1)Cc1cc2cc(C)cc(C)c2[nH]c1=O (configuration not stated) | -20.3% | 18.4µM* | 23.1µM* | -10.1% | -52.8* | -21.3%
COc1ccc(CNC(=O)Cn2ncc3c(=O)oc4ccccc4c32)c(OC)c1 | x | -26.3% | -23.2% | x | x | x
CC1CCc2c(N3CCC(O)CC3)c(F)cc3c(=O)c(C(=O)O)cn1c23 (configuration not stated) | -14.5% | u | u | 12.7% | -0.1 | -2.3%
O=c1n(Cc2ccc([N+](=O)[O-])cc2)c2ccccc2c2nc(-c3ccccc3)nn12 | x | 7.31µM* | u | x | x | x
CCC1S/C(=N/N=C/c2cccs2)NC1=O (configuration not stated) | 11.0% | -1.1% | u | 5.7% | 5.9 | 3.1%
COc1ccc(OC)c(CN2C(=O)c3ccccc3C2c2nnnn2C2CCCC2)c1 (configuration not stated) | 16.5% | u | 16.4µM* | x | 35.4 | 0.7%
Fc1ccc(-c2noc3ncnc(NCC4CCN(Cc5ccc(Cl)cc5)CC4)c23)cc1 | x | u | 13µM* | x | x | x
CC(C)CCN1CCN(C2CCN(c3ccc4c(c3)OCO4)CC2)CC1CCO (configuration not stated) | -5.2% | 9.4% | -23.9% | -0.1% | 10.4 | -27.7%
COc1cccc(C(=O)COC(=O)c2cc(-c3cccs3)nc3ccccc23)c1 | x | u | 16.4µM* | x | x | x
CCCCCCCCN1C(=O)[C@H](CC(=O)NCc2ccccc2)C[C@@]2(C(=O)OCC)CCCC=C12 | u | u | u | x | -72.5* | u
CCc1cc(CNC(=O)CCc2nnc(CCCc3ccccc3)o2)on1 | 3.4% | 5.3% | 7.5% | -17.3% | 3.8 | -0.7%
CC(C)(C)C1CCc2c(sc3ncn(N)c(=N)c23)C1 (configuration not stated) | u | 16.4µM* | 6.51µM* | -10.3% | -75.5* | -29.5%
CC(C)OC(=O)CSc1nnc(COc2ccc([N+](=O)[O-])cc2)n1C | -0.7% | 0.1% | 4.5% | -0.9% | -97.7* | -0.5%
COc1ccccc1-c1ccc(SCc2ccccc2)nn1 | -10.9% | u | 20.6µM* | -15.6% | 55.1 | -20.2%
CC1=C/C(=N\NC(=S)Nc2cccnc2)CC(C)(C)C1 | -12.3% | 1.3µM* | 2.06µM* | u | 49.7 | -19.1%
SMILES | HT1080 IDH1KD tx | TDP1 cell CPT | DT40 TDP1 no CPT | uPA surface inh | IL-1B inflam inh | HT1080-NT tox
CCC1CN(C(=O)N2CCC(C(=O)NCCC3=CCCCC3)CC2)c2ccccc2O1 (configuration not stated) | x | 16.4µM* | 11.6µM* | x | x | x
Cc1ccc(CN2CCC(CNc3ncnc4onc(-c5ccc(F)cc5)c34)CC2)cc1 | x | -39.8% | 23.1µM* | x | x | x
CC1CCCCN1C(=S)NC(=O)c1ccccc1 (configuration not stated) | 7.0% | u | u | 4.3% | 0.0 | -1.1%
O=C(N/N=C/c1ccccc1O)c1cccc(C(F)(F)F)c1 | 2.59µM* | 5.17µM* | 3.26µM* | -8.5% | 71.3 | u
CCOC(=O)[C@@H]1[C@H]2COc3ccccc3[C@H]2N2C(=O)N(c3ccc(C(F)(F)F)cc3)C(=O)[C@]12C | -4.0% | 18.4µM* | 14.6µM* | 0.3% | -21.9 | -3.1%
O=S(=O)(Nc1ccccc1)c1ccc(-c2csnn2)cc1 | -25.1% | u | 23.1µM* | 0.9% | u | -15.0%
Cc1cc(C)c(S(=O)(=O)c2cccc(Br)c2C)c(Cl)n1 | 0.7% | -20.7% | 1.5% | -3.7% | -5.7 | 4.4%
Cc1nc(/N=C(\N)NC(=O)c2ccccc2)nc2ccccc12 | u | 29.1µM* | u | x | -11.1 | u
Cc1ccccc1NC(=O)C1CCCN(c2ncnc3onc(-c4ccc(F)cc4)c23)C1 (configuration not stated) | -12.8% | u | -29.9% | 12.9% | 5.9 | 1.6%
O=C(Nc1ccc(N2CCOCC2)c(Cl)c1)c1cc2ccccc2o1 | u | 14.6µM* | 20.6µM* | -9.1% | -78.4* | u
CC(=O)N1N=C(c2cccc(Cl)c2)OC1c1cccc([N+](=O)[O-])c1 (configuration not stated) | u | u | 20.6µM* | -0.1% | -1.3 | -26.4%
COc1cc2c(c(OC)c1OC)C(=O)CC2 | 3.7% | 3.7% | 7.0% | 0.5% | 10.7 | 0.0%
COc1ccc(S(=O)(=O)N2CCC3CC2c2cc(N4CCOCC4)ccc23)cc1 (configuration not stated) | -5.2% | u | u | -12.3% | 6.9 | -5.9%
COC(=O)c1cc(Br)c(=O)n(-c2cccc(F)c2)c1 | 16.8% | -0.6% | -2.3% | -8.3% | 5.2 | 0.8%
